# Assay outcomes (PubChem)
# Compounds with a hit are over-represented: about 3.2% of the library has one in this group of screens.
# PMP22 txn prim: modulates PMP22 transcription in S16 Schwann cells; hit rate 2% among 43,000; Potency, µM (highest dose often 57.5 µM), inactives show top-dose activity change, negative = inhibition, hits mostly inhibitors; AID 1508649; S16 Pmp22-F2sN Schwann cells, FLuc/NLuc coincidence luminescence, 24 h; active means clear falling dose curves in both reporters; inconclusive means both reporters move, but less clearly or upward; inactive means either reporter flat; the % is the NLuc reporter signal
#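 Transcriptional readout in edited S16(c9) cells: two luciferases reported from the Pmp22 locus, measured in turn after 24 h compound incubation.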
# S16 viability: toxic to S16 Pmp22-F2sN Schwann cells. S16 Pmp22-F2sN Schwann cells (luciferase reporters placed in the Pmp22 gene) viability, CellTiter-Glo, 24 h. Potency, µM (series often up to 57.5 µM), inactives show at the highest dose activity change, negative = cytotoxicity, actives largely listed as cytotoxic. hit rate 0.48% among 43,000; further: nearly all actives have a fitted effect of over 65% in size
#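 S16 Schwann cells carrying the Pmp22-F2sN reporter, seeded in 1536-well format, were exposed to library compounds for 24 h at 37C. Viability was read as CellTiter-Glo luminescence after 15 min at room temperature.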
# p53null 39C tox: selectivity test: cytotoxicity in p53 null cells, nonpermissive temperature; H1299 p53-null (neo) cells, 39C, ATPlite viability, 24 h; Potency, µM (titrated, usually from 46.1 µM), inactives show top-dose activity, negative = cell killing, most hits filed as cytotoxic; hit rate 0.97% among 55,000;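 further: 0% = DMSO only and -100% = full killing by 100 µM tamoxifen; nearly all actives have a fitted effect of over 50% in size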
#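 Following overnight plating at 37C (600 cells/well), H1299-neo or H1299-p53A138V cells are dosed up to 46 uM. Incubation lasts 24 hr at 39C before ATP detection.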
# p53null 32C tox: selectivity test: cytotoxicity in p53 null cells, permissive temperature; H1299-neo p53 null cells, ATP luminescence, 24 h, 32C; Potency, µM (titrated, usually from 46.1 µM), for the others: at the top dose activity change, negative = cytotoxicity, actives largely listed as cytotoxic; hit rate 0.62% among 55,000; AID 903;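 further: 0% = DMSO only and -100% = full killing by 100 µM tamoxifen; nearly all actives have a fitted effect of over 55% in size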
#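 H1299-neo (p53-null) cells, 600/well, were pre-incubated overnight at 37C, then exposed to compounds at up to 46 uM for 24 hr at 32C. Viability was measured as ATP content by luminescence, and AC50 values came from Hill fits.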
# mTORC1 inh: mTORC1 pathway inhibition measured by phospho-rpS6; Tsc2-/- p53-/- MEF, phospho-rpS6 immunofluorescence/PI, 24 h; Potency, µM (top dose mostly 38.3 µM), inactives show top-dose activity change, negative = inhibition, most hits filed as inhibitors; hit rate 0.78% among 44,000; AID 493208;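 further: plate controls were DMSO for no effect and rapamycin for full effect; nearly all actives have a fitted effect of over 50% in size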
#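 Compounds act on Tsc2-/-, p53-/- fibroblasts carrying an empty vector for 24 h before fixation and dual staining for phospho-S6 and DNA (propidium iodide). Values are percentages of cells above a rapamycin-defined pS6/PI threshold.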
# * = called active by the depositor; ? = inconclusive; · = not tested or not shown; [ ] = another dose, or the depositor's remark. Unless noted, the call rests on the fitted dose curve; in most records, active means well fitted curve in the direction sought with a large enough effect; inconclusive means small, poorly fitted or top-dose-only effect, or another doubt; inactive means no such curve, though single readings can be large; an effect the other way counts as inactive or inconclusive. Unless noted, on the % scale 0 is the no-effect control and ±100 the full control effect; potency means the concentration at half of the fitted maximal effect.
SMILES,PMP22 txn prim,S16 viability,p53null 39C tox,p53null 32C tox,mTORC1 inh
CCOc1ccccc1NC(=O)c1nc(S(=O)(=O)Cc2cccc(C)c2)ncc1Cl,1.7µM*,3.2µM*,?,15%,?
CCOc1ccc(C2CC(=O)Nc3c2c(=O)nc(SCc2ccccc2C)n3C)cc1OC (stereo unspecified),24%,2%,-10%,-3%,-2%
CC(C)Cc1nn2cc(-c3cccc(Br)c3)nc2s1,?,-4%,16µM*,13µM*,-6%
Fc1ccc(N2CCN(c3ncnc4c3nc3n4CCCC3)CC2)cc1,4.5µM*,?,-20%,?,-1%
Cc1ccc(CNC(=O)c2cccc(Nc3nc4ccccc4n4nnnc34)c2)cc1,11µM*,8.9µM*,-23%,-12%,0%
Cc1ccc(Cc2c(C)nc3c(-c4ccccc4)c(C)[nH]n3c2=O)cc1,?,?,·,·,2%
Cc1c(Cl)cccc1NC(=O)CN1C(=O)CSc2ccc(S(=O)(=O)N3CCCC3)cc21,-11%,-18%,-11%,7%,-7%
Cc1cccc(C(=O)Nc2c(C(=O)NCc3ccc(Cl)cc3)sc3nc(C)cc(C)c23)c1,?,?,?,-20%,13µM*
COc1cc(/C=N/O)ccc1OCc1ccc(C(=O)O)cc1,·,·,8.9µM*,13µM*,·
COc1ccc(CNC(=O)c2ccc3nc(C(C)C)oc3c2)cc1OC,?,28µM*,1%,-2%,0%
CCOc1ccc(CNC(=O)c2ccccc2NC(=O)c2nsc3ccccc23)cc1,?,-7%,13µM*,-29%,?
Cc1cccc(OCC(=O)Nc2c(C)ccc3nsnc23)c1C,31%,-24%,-19%,?,?
CCCOc1ccc(-c2nc(N3CCC(C)CC3)c3ccccc3n2)cc1,·,·,5%,3%,1%
COc1ccc(-c2cc(C(F)(F)F)nc(SCCC(=O)Nc3ccc(OC)c(OC)c3)n2)cc1,?,?,-15%,-5%,-18%
Cc1cccc(OCC(=O)Nc2ccc3c(c2)N(C)C(=O)c2ccccc2S3)c1,?,?,6%,14%,-13%
Cc1ccc(NC(=O)c2cc3ccccn3n2)cc1F,·,·,?,13µM*,0%
CCOc1ccccc1CNC(=O)C1CCN(c2nnc(C)c3c(C)n(-c4ccc(C)cc4)nc23)CC1,?,?,16µM*,?,-13%
CC(C)Oc1ccc(CNC(=O)C2CCN(c3nc4ccccc4nc3C(F)(F)F)CC2)cc1,?,7.9µM*,-5%,-2%,-2%
CCOC(=O)N1CCN(Cc2nc3cc(NC(=O)CC(C)C)ccc3n2C(C)C)CC1,?,-18%,?,7%,?
Cc1ccc(C(=O)Nc2ccc3nc(SCC(=O)N4CCc5ccccc54)sc3c2)cc1,-42%,5%,-11%,-14%,-6%
Cc1oc(-c2cccc(Cl)c2)nc1CN1CCC(C(=O)NCCCN2CCN(c3ccccc3F)CC2)CC1,7.9µM*,?,4%,-2%,-17%
CCOC(=O)c1c(NC(=O)c2nc(SCC)ncc2Cl)sc2c1CCCC2,-15%,6%,10%,3%,1%
Cn1c(SCc2ccccc2F)nc2c([nH]c3ccccc32)c1=O,-3%,1%,-10%,-1%,-8%
COc1ccccc1-c1cc(C(F)(F)F)nc(S(=O)(=O)CCCC(=O)Nc2cc(OC)c(OC)c(OC)c2)n1,0%,8%,?,?,0%
COc1ccc(NC(=O)Cn2cnc3ccc(S(=O)(=O)N4CCC(C)CC4)cc3c2=O)c(OC)c1,1%,6%,·,·,-2%
SMILES,PMP22 txn prim,S16 viability,p53null 39C tox,p53null 32C tox,mTORC1 inh
CCCCN(CCCNC(=O)c1cc(Nc2ccc(OC)c(OC)c2)nc2ccccc12)c1ccccc1,-29%,17%,-1%,-8%,-9%
CCOC(=O)c1cc2c(=O)n3ccccc3nc2n(CC(C)C)c1=NC(=O)C(C)(C)Oc1ccc(Cl)cc1,?,-2%,-3%,-6%,3%
CC1CCCN(CCCNC(=O)c2cc3c(Cl)nc4ccccc4c3s2)C1 (stereo unspecified),?,?,-29%,2%,18µM*
CCOc1ccc(NC(=O)c2sc3nc4c(c(-c5ccc(OC)cc5)c3c2N)C(=O)CC(C)(C)C4)cc1,5%,14%,-1%,6%,-2%
Cc1nnc(N2CCC(C(=O)NCCc3ccccc3)CC2)c2nn(-c3ccc(Cl)cc3)c(C)c12,4%,-13%,?,6%,3%
O=S(=O)(Nc1cccc(-c2ccc(N3CCCC3)nn2)c1)c1ccc(F)c(C(F)(F)F)c1,·,·,16%,8%,1%
CCc1c(C)c2ccc(O)c(CN3CCN(c4ccc(OC)cc4)CC3)c2oc1=O,·,·,10µM*,?,0%
CCc1nn(CC(=O)NCc2ccccc2Cl)c(=O)c2cccn12,3%,2%,16µM*,-20%,2.6µM*
O=C(Cc1ccccc1)Nc1sc2c(c1C(=O)Nc1ccccc1)CCCCC2,?,-12%,-18%,-7%,?
COc1cccc(NC(=O)CSc2nnc(NC(=O)NC3CCCCC3)s2)c1,?,5%,-10%,13µM*,-4%
Cc1cc(C)c2oc(-c3cccc(NC(=O)COc4ccc([N+](=O)[O-])cc4)c3)nc2c1,?,-19%,-15%,-26%,21µM*
O=C(Nc1cccc(S(=O)(=O)Nc2ccc(Cl)cc2)c1)c1cc2c(s1)CCCC2,·,·,2.8µM*,8%,·
COc1ccc(NC(=O)C(NC(=O)/C=C\c2ccc3c(c2)OCO3)c2ccccc2)cc1 (stereo unspecified),-24%,-28%,15%,1%,10µM*
O=S(=O)(c1ccc(-c2csc(=Nc3ccc(F)cc3)n2CCCCCCO)cc1)N1CCCC1,8.8µM*,18µM*,?,1%[9.22 µM],?
Clc1cccc(N2CCN(c3ncnc4c3nc3n4CCCC3)CC2)c1,?,?,-38%,-11%,-21%
CCOc1ccc(CCNC(=O)Cn2c(-c3cccs3)cc3ccccc32)cc1OCC,?,-8%,-1%,-8%,-1%
COc1ccc(Br)cc1CNCc1c(C(=O)O)c(C)n(Cc2ccccc2C)c1C,-10%,-5%,-12%,14%,0%
CCOCc1cc(CN2CCN(c3cccc(Cl)c3)CC2)c(O)c2ncccc12,5.7µM*,?,?,?,12µM*
Cc1ccc(Nc2c(-c3cc(Br)ccc3F)nc3cc(C)ccn23)cc1,-6%,?,-14%,3%,?
